# Source: PubChem BioAssay (NCI)
# About 83,000 compounds went through this panel and 20% of them were active in at least one assay; those are over-represented in the sample as a whole.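 Interpretation: 100, growth as untreated; towards 0, rising growth inhibition; 0, no net growth; 0 to -100, cell death. Compounds scoring below 10 were considered active.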 Values without a mark were called inactive. Activity calls are given as the source filed them.
# Test system: HL-60(TB) leukemia
# Assay: NCI-60 one-dose screen, 48 h (100 = growth as untreated, 0 = no growth, -100 = all killed)
# Details: 10 µM unless noted
row,Structure (SMILES),growth
1,CCOC(=O)NC(=S)n1oc(=O)c2ccccc21,104%
2,Cc1ccc(Nc2oc(-c3ccccc3)nc2[P+](c2ccccc2)(c2ccccc2)c2ccccc2)cc1,-32.5% (active)
3,O=C1/C(=C/c2ccccn2)NC(=S)N1c1ccccc1Cl,26.9%
4,COc1ccc(S(=O)(=O)N2CCCCC2)cc1NC(=O)c1[nH]c(C)c2c1CCCCC2=O,-10.9% (active)
5,CCCCC(=O)N/N=C/c1cc(I)cc(I)c1O,4.46% (active)
6,Nc1ccc(Oc2c(F)c(F)c(Oc3ccc(N)cc3)c(F)c2F)cc1,76.9%
7,COc1ccc(C(=O)c2sc3nc(-c4cccs4)ccc3c2N)cc1OC,23.3%
8,O=C1c2cccnc2C(=O)c2c1c(C(=O)OCCN1CCOCC1)c1ccccn21,-36.4% (active)
9,CC1(C)NC(=S)NC1=O,89.9%
10,COC(=O)[C@H](CSC)N(C)C(=O)[C@@H]1CSSC[C@@H](NC(=O)c2nc3ccccc3cc2O)C(=O)NCC(=O)N1C,0.567% (active)
11,O=C1NC(=O)/C(=C\c2ccncc2)N1,119%
12,COc1ccc(Oc2nc(Nc3ccc(N4CCCCC4)nc3)ncc2NC(=O)c2cc(OC)cc(OC)c2)cc1,0.492% (active)
13,CN(C)c1ccc(-c2ccc(-c3ccc(C(=N)N)cc3)s2)cc1,14.4%
14,c1ccc(-c2n(Cc3ccc4ccccc4c3)cc[n+]2Cc2ccc3ccccc3c2)cc1,-47.6% (active)
15,CC(=O)Nc1c(C)cc(C)cc1C,99.8%
16,CCOC(=O)c1cc(Cl)c(O)c(Cl)c1,64.9%
17,O=c1oc2c(cc1-c1ccccc1)c(=O)[nH]c1ccccc12,98.1%
18,Cc1nc2nc(N)nc(N)c2nc1C,94.2%
19,CN1CCN(CC(=O)Nc2nc(-c3cccc(NS(=O)(=O)c4cccc5c(N(C)C)cccc45)c3)cs2)CC1,23.3%
20,N#Cc1cncc(-c2ccc3ncnc(Nc4cccc(Cl)c4)c3c2)c1,97.2%

row,Structure (SMILES),growth
1,N#Cc1nc(-c2ccc(Cl)cc2)oc1S(=O)(=O)N1CCN(c2ccc(F)cc2)CC1,66.3%
2,CCN1C(=O)/C(=c2\sc3n(c2=O)C2C(NN=3)N(CC)C(=O)N2CC)c2ccccc21 (stereo not given),-29.3% (active)
3,CCOC(=O)c1noc2c1CCc1cn(Cc3cc(OC)cc(OC)c3)cc1-2,77.1%
4,O=C(NCCN1CCOCC1)Nc1ccc(-c2cc3c(Nc4ccc(Oc5cccc(C(F)(F)F)c5)c(Cl)c4)ncnc3s2)cc1,-25.6% (active)
5,Nc1ccccc1C#C/C=C\C#Cc1cccc(O)c1,12.6%
6,Cc1ccc(C)c2c1sc1nc3n[nH]c(N)c3c(=N)n12,112%
7,C=C[C@@H]1CCC/C=C/[C@@H]2C[C@H](O)C[C@H]2[C@H](O)/C=C/C(=O)O1,8.25% (active)
8,Oc1c(I)cc(I)cc1CNCCCN(Cc1ccccn1)Cc1ccccn1,-27.1% (active)
9,c1ccc(CCCCc2ccc3ccccc3n2)cc1,102%
10,Cn1c(=O)c2[nH]c(SC/C(=N/O)c3ccc(Br)cc3)nc2n(C)c1=O,99.5%
11,COc1ccc(-c2ccc(-c3ccc(-c4ccc(C(=N)N)cc4)s3)s2)cc1OC,99.1%
12,COc1ccc(/C=N/NC(=O)Cn2nnc3ccccc32)cc1,105%
13,Cc1ccccc1C(c1ccccc1)c1ccccc1C,88.4%
14,O=S(=O)(NCCCNc1nccc(-c2c(-c3ccc(O)cc3)nc3sccn23)n1)c1ccc(F)cc1,-32.3% (active)
15,Cc1ccccc1CC(N)C(=O)O (stereo not given),103%
16,COc1ccc(C2C3(C#N)C(N)=NC(=C(C#N)C#N)C23C#N)cc1OC (stereo not given),107%
17,COc1ccc(C2C3=C(COC3=O)N(CCO)c3cc4c(cc32)OCO4)cc1OC (stereo not given),65.7%
18,O=C1/C(=C/c2ccc(F)cc2)CN(Cc2cn(CCNc3ccnc4cc(Cl)ccc34)nn2)C/C1=C\c1ccc(F)cc1,-27.6% (active)
19,O=C(CSc1nc(-c2ccccc2)cc(=O)[nH]1)Nc1nc(-c2ccccc2)cs1,95.7%
20,O=c1n(Cc2ccc3ccccc3c2)ccn1Cc1ccc2ccccc2c1,103%
